Several values for one entry are separate records, joined by “and”; a condition that tells them apart may be missing. Equal values may be shown once. Inconclusive results are not listed. Activity calls are given as the source filed them. Calls follow the shape of the dose curve; as a rule, active = well fitted inhibition curve with a large enough effect in the repeat runs; inconclusive = weak or mixed curves; inactive = flat fitted curve, though single readings scatter.
The molecules below were run against Cytochrome P450 2D6 (Homo sapiens) (UniProt P10635) (assay: Cytochrome P450 family 2 subfamily D member 6 (CYP2D6) small molecule antagonists: luciferase biochemical (cell-free) qHTS assay (AID 1645840; also: nearly all actives have a fitted effect of over 55% in size)). Settings: P450-Glo CYP2D6 enzyme, luciferin luminescence, 1 h; series mostly up to 57.4 µM; activity change, negative = inhibition: at the top concentration.
Method: National Center for Advancing Translational Sciences [NCATS] Assay Overview: Cytochrome P450 (CYP) enzymes are membrane-bound hemeproteins that play a key role in metabolism of drugs and xenobiotics. Assaying the effect of chemicals on CYP isozymes is useful to minimize the adverse drug reactions and toxicities in drug development process. Chemical compounds were tested for their effect on CYP enzyme activities by using P450-Glo (TM) screening systems (Promega Corporation, Madison, WI). These systems provide a luminescent method containing proluciferin substrates and are converted to luciferin products by CYP isozymes. The luciferin products formed are detected with a luciferin detection reagent, and the amount of light produced is proportional to CYP activity. P450-Glo (TM) CYP2D6 screening system (Catalog. No. V9890) was used to detect the compounds that interfere in CYP2D6 activity.
Assay Protocol Summary: Two ul of enzyme-substrate mix was dispensed into medium binding white/solid 1536-well plates (Greiner Bio-One North America Inc., Monroe, NC) using a Flying Reagent Dispenser (FRD, Aurora Discovery, San Diego, CA). […] The assay plates were incubated at room temperature for 10 min. Then 2 ul of NADPH regeneration solution was added to each well of the assay plates using an FRD and incubated at room temperature for 1 h. The reaction was stopped by adding 4 ul of detection reagent using an FRD and after 20 min incubation at room temperature, the luminescence signal was measured using a ViewLux plate reader (Perkin Elmer, Shelton, CT). Data were expressed as relative luminescence units.
% is scaled to controls: 0 for no effect and ±100 for the full control effect; potency is read from the fitted curve at half-maximal effect.

Sequence of Cytochrome P450 2D6 (Homo sapiens) (P10635 whole entry, looked up): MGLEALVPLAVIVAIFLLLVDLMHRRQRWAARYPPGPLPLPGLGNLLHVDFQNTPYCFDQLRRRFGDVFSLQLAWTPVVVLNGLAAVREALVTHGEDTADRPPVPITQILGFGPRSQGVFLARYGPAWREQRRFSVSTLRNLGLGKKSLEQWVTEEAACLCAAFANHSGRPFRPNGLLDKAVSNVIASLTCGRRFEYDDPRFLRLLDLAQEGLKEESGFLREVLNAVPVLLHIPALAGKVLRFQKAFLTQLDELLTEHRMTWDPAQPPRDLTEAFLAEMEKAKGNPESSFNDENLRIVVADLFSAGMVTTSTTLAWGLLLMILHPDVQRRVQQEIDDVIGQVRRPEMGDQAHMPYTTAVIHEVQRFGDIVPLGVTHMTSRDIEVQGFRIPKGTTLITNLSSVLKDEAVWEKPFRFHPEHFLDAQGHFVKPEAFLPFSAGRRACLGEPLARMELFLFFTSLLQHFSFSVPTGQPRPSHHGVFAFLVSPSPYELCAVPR

SMILES | Potency | activity change, negative = inhibition
Cc1cc(C(C)(C)C)c(O)c(C)c1CC1=NCCN1 | 1.95 µM (active) | 
Cc1cc(C(C)(C)C)cc(C)c1CC1=NCCN1 | 4.36 µM (active) | 
Cc1cn([C@H]2C=C[C@@H](CO)O2)c(=O)[nH]c1=O |  | 2.26% (inactive)
Cn1c(=O)c2c(ncn2C)n(C)c1=O | inactive | 
O=C(Nc1ccc([N+](=O)[O-])cc1Cl)c1cc(Cl)ccc1O | 13.5 µM (active) | 
CC(COc1ccccc1)N(CCCl)Cc1ccccc1 (stereo not given) | 0.723 µM (active) | 
CC1(C)O[C@H]2CC(=O)OC[C@]23[C@H]2CC[C@@]4(C)[C@H](c5ccoc5)OC(=O)[C@H]5O[C@]54[C@]2(C)C(=O)C[C@@H]13 |  | -0.351% (inactive)
CN1CCN(CCCN2c3ccccc3Sc3ccc(Cl)cc32)CC1 | 0.155 µM (active) | 
NS(=O)(=O)c1cc2c(cc1Cl)NCNS2(=O)=O |  | 3.54% (inactive)
CC(C)NCC(O)COc1ccc(CCOCC2CC2)cc1 (stereo not given) |  | -18.8% (inactive)
CS(=O)(=O)Nc1ccc([N+](=O)[O-])cc1Oc1ccccc1 |  | -16.3% (inactive)
COC(=O)Nc1nc2ccc(C(=O)c3cccs3)cc2[nH]1 |  | 1.28% (inactive)
CC1(CN2CCC(n3c(=O)[nH]c4ccccc43)CC2)OCc2ccccc2-n2cccc21 (stereo not given) | 1.38 µM (active) | 
COc1ccc2c(c1)c(CC(=O)O)c(C)n2C(=O)c1ccc(Cl)cc1 |  | 12.4% (inactive)
Cn1ccc2cc3c(cc21)CCN3C(=O)Nc1cccnc1 |  | 0.211% [at 23.9 µM] (inactive)
CC(C)Cc1ccc(C(C)C(=O)O)cc1 (stereo not given) |  | 2.98% (inactive)
CC(C)(C)C(=O)Oc1ccc(S(=O)(=O)Nc2ccccc2C(=O)NCC(=O)O)cc1 |  | 16.9% (inactive)
COc1nc(C)nc(Cl)c1NC1=NCCN1 |  | 7.65% (inactive)
Nc1nc2c(ncn2COC(CO)CO)c(=O)[nH]1 |  | 5.85% (inactive)
O=C1N(c2ccccc2)c2ccccc2C1(Cc1ccncc1)Cc1ccncc1 |  | -15.1% (inactive)

SMILES | Potency | activity change, negative = inhibition
COc1ccc(CCN(C)CCCC(C#N)(c2ccc(OC)c(OC)c2)C(C)C)cc1OC (stereo not given) | inactive | 
Nc1c2c(nc3ccccc13)CCCC2 | 9.77 µM (active) | 
Cc1ccc(-c2cc(C(F)(F)F)nn2-c2ccc(S(N)(=O)=O)cc2)cc1 | 13.8 µM (active) | 
CCOC(=O)Nc1ccc(NCc2ccc(F)cc2)nc1N | 3.09 µM (active) | 
CN(Cc1cnc2nc(N)nc(N)c2n1)c1ccc(C(=O)N[C@@H](CCC(=O)O)C(=O)O)cc1 |  | 6.67% (inactive)
Clc1ccc2nsnc2c1NC1=NCCN1 | 17.4 µM (active) | 
COc1ccc2[nH]cc(CCNC(C)=O)c2c1 |  | -15.1% (inactive)
CCC1(c2ccccc2)C(=O)NCNC1=O |  | 1.1% (inactive)
CC1COc2c(N3CCN(C)CC3)c(F)cc3c(=O)c(C(=O)O)cn1c23 (stereo not given) |  | -1.61% (inactive)
Cc1ccccc1N1C(=O)c2cc(S(N)(=O)=O)c(Cl)cc2NC1C (stereo not given) |  | 18.9% (inactive)
OCCN(CCO)c1nc(N2CCCCC2)c2nc(N(CCO)CCO)nc(N3CCCCC3)c2n1 | 4.9 µM (active) | 
O=C1Cc2cc(CCN3CCN(c4nsc5ccccc45)CC3)c(Cl)cc2N1 | 9.77 µM (active) | 
CC[C@@]1(O)C(=O)OCc2c1cc1n(c2=O)Cc2cc3c(CN(C)C)c(O)ccc3nc2-1 |  | 4.64% (inactive)
Clc1ccc(C(c2ccccc2Cl)C(Cl)Cl)cc1 (stereo not given) |  | -20.8% (inactive)
CC(=O)OCC(CCn1cnc2cnc(N)nc21)COC(C)=O |  | 4.66% (inactive)
CCC1(C)CC(=O)NC1=O (stereo not given) |  | -9.78% (inactive)
CN(C)CCC=C1c2ccccc2C=Cc2ccccc21 | 3.89 µM (active) and 8.49 µM (active) | 
C[C@@H]1CC(=O)NN=C1c1ccc(NN=C(C#N)C#N)cc1 | inactive | 
Nc1ccn([C@H]2CC[C@@H](CO)O2)c(=O)n1 |  | 16.1% (inactive)
NCCCCCC(=O)O |  | 2.22% (inactive)

From PubChem BioAssay (NCATS)
